Rows were chosen to be rich in hits. Some 7.5% of all compounds tested hit in one or more screens of this group.
Rab9 promoter act: qHTS Assay for Rab9 Promoter Activators; Potency, µM (highest dose often 9.22 µM), for inactives: at the highest dose activation, negative = inhibition, hits mostly activators; Huh7 Rab9 promoter-luciferase reporter, luminescence, 24 h; actives 2.8% (n = 320,000); also: % of control where 0% means no effect; nearly all actives have a fitted effect of over 60% in size
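Using Huh7 cells stably transfected with Rab9 promoter–luciferase, compounds were incubated 24 h at 37 °C, 5% CO2; luciferase luminescence was read 10 min after reagent addition.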
NPC1 prom act: qHTS Assay for NPC1 Promoter Activators | actives 2.4% (n = 320,000) | Huh7 NPC1 promoter luciferase reporter, 24 h | Potency, µM (top dose mostly 9.22 µM), for the others: at the highest dose activation, actives largely listed as activators; also: % of control where 0% means no effect; nearly all actives have a fitted effect of over 60% in size
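Luciferase expression driven by the NPC1 promoter was measured in stably transfected Huh7 cells after a 24 h compound incubation, using a luciferase reagent and a luminescence read.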
Luc counter: Counterscreen for Luciferase (Kinase-Glo TM) Inhibition | Luciferin 4-monooxygenase (Photuris pensylvanica), Q27757 | Kinase-Glo luciferase, ATP luminescence, 8 min | Potency, µM (top dose mostly 38.3 µM), without a hit: at the highest dose activity change, negative = inhibition, usual class: inhibitors | actives 0.28% (n = 200,000); also: % is scaled to controls: 0 for no effect and ±100 for the full control effect; nearly all actives have a fitted effect of over 60% in size
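Compound is pinned into ATP-containing buffer (10 uM ATP, imidazole pH 7.2, 7 mM MgCl2). Kinase-Glo luciferase reagent is then added. Light output is recorded following an 8-min room-temperature incubation.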
SMN2 splice up: qHTS Assay for Enhancers of SMN2 Splice Variant Expression; HEK293 SMN2-luciferase splicing reporter, luminescence, 30-36 h; Potency, µM (titrated, usually from 46.1 µM), without a hit: at the top dose activity change, positive = activation, usual class: activators; actives 2.8% (n = 210,000); AID 1458, 2008; also: % of control where 0% means no effect; nearly all actives have a fitted effect of over 55% in size
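HEK293 cells carry an SMN2 minigene-luciferase reporter in which exon 7 inclusion puts luciferase in frame. Cells were seeded at 2000 cells/well, attached for 10-12 hours, then exposed to compounds for 30-36 hours at 37C before ONE-Glo luminescence.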
FLuc modulator: qHTS profiling assay for firefly luciferase inhibitor/activator using purifed enzyme and Km concentrations of substrates (counterscreen for miR-21 project) | purified FLuc, Km substrates, luminescence inhibition | Potency, µM (top dose mostly 57.5 µM), for inactives: top-dose activity change, negative = inhibition, most hits filed as inhibitors | actives 6.9% (n = 360,000) | AID 588342, 2011;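 also: plate controls were vehicle for no effect and reference inhibitor for full effect; nearly all actives have a fitted effect of over 55% in size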
Target sequence (P08659 whole entry, looked up): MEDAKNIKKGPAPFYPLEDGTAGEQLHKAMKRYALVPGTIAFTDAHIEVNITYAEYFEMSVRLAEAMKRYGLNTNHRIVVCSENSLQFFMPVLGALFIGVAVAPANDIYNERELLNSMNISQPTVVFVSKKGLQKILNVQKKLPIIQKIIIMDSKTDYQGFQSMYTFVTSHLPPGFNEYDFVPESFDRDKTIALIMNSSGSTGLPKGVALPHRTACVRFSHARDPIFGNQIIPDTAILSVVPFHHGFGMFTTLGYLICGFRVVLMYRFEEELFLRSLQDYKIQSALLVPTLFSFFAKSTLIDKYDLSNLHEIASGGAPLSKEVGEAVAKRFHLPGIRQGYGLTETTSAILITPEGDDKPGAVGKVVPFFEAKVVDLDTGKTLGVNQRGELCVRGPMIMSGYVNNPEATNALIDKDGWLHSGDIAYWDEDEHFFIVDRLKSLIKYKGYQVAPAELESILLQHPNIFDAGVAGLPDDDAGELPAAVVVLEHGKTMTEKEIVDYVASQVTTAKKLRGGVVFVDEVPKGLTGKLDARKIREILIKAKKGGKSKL
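Biochemical qHTS of compounds, final roughly 60 µM downward over six points, against 10 nM purified firefly luciferase using Km concentrations of substrates (10 uM D-luciferin, 10 uM ATP) in Tris acetate pH 7.5 buffer; luminescence output.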
ELG1 genotoxic: qHTS screen for small molecules that induce genotoxicity in human embryonic kidney (HEK293T) cells expressing luciferase-tagged ELG1. Potency, µM (highest dose often 46 µM), for the others: top-dose activity change, positive = activation, usual class: activators. actives 1.3% (n = 330,000). HEK293T ELG1-luciferase reporter, luminescence, 16 h; also: % of control where 0% means no effect; nearly all actives have a fitted effect of over 60% in size
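ELG1-luciferase HEK293T cells, 2,000/well; compound pinned in; 16 hr, 37 °C, 5% CO2; ONE-Glo, 30 min RT; luminescence on CCD imager.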
Numbers without * were called inactive; ? = inconclusive; . = not tested or not shown; [ ] = another dose, or the depositor's remark. Calls follow the shape of the dose curve; as a rule, active = well fitted curve in the direction sought with a large enough effect; inconclusive = small, poorly fitted or top-dose-only effect, or another doubt; inactive = no such curve, though single readings can be large; an effect the other way counts as inactive or inconclusive. Potency is read from the fitted curve at half-maximal effect.

SMILES | Rab9 promoter act | NPC1 prom act | Luc counter | SMN2 splice up | FLuc modulator | ELG1 genotoxic
COc1ccc(/C=C2\SC(=S)N(C(C)C(=O)NC3C=CS(=O)(=O)C3)C2=O)cc1 (stereo not drawn) | 14.5% | 10.9% | . | . | 16.9µM* | 0.8%
Cc1ccc(C(=O)C(C)CN2CCCCC2)cc1 (stereo not drawn) | . | . | -0.3% | -0.5% | . | .
CC(C)c1ccc(NC(=O)c2n[nH]c(=O)c3ccccc23)cc1 | 1.58µM* | ? | -2.9% | 5.62µM* | -0.9% | ?
Cc1ccc(-n2c(C)cc(C(=O)COc3c(CO)cc(F)cc3CO)c2C)cc1C | -1.1% | 0.1% | -3.6% | -51.8% | 23.9µM* | -4.6%
CCOC(=O)c1ccc(NC(=O)N(CC)CC)cc1 | 2.51µM* | ? | 1.4% | 11.2µM* | 19µM* | 16.4µM*
O=C(NCC1CCOCC1)c1cc(COc2cccc(C(F)(F)F)c2)on1 | 0.6% | -1.5% | . | . | 0.2% | -9.4%
Cc1cc(/C=C(\C#N)C(=O)NCc2ccco2)c(C)n1-c1cccnc1 | ? | ? | . | . | 15.1µM* | ?
Cc1cc(NC(=O)c2n[nH]c(=O)c3ccccc23)ccc1Br | 5.01µM* | ? | . | . | 4.6% | ?
Cc1ccc2nc(/C=C/c3cccc(F)c3)ccc2c1 | 2µM* | 3.55µM* | -3.2% | 10µM* | 1.2µM* | 1.84µM*
O=C1/C(=C\c2ccc(O)c(O)c2)N=C2CCCCCN12 | -2.3% | -6.3% | . | . | 19µM* | ?
CCc1ccc(-c2nc(SCC(=O)N(CCOC)c3c(N)n(Cc4ccccc4)c(=O)[nH]c3=O)n[nH]2)cc1 | 12.9% | -0.1% | . | . | 2.69µM* | 9.8%
CN(C)CCN(C(=O)C1CCN(S(=O)(=O)c2cccs2)CC1)c1nc2c(F)cccc2s1 | -2.5% | -1.3% | . | . | -1.9% | 0.2%
COc1ccccc1NC(=O)CCS(=O)(=O)c1cc2c(cc1Cl)NC(=O)CO2 | -3.3% | -1.5% | . | . | 3.5% | -0.1%
O=C(CCCCn1c(=O)c2ccccc2n(CC(=O)Nc2cccc(F)c2)c1=O)NCCc1ccccc1 | . | . | . | -2.6% | -2.3% | .
Fc1ccccc1Cc1cn2cc(-c3ccc(Cl)cc3)nc2s1 | . | . | . | ? | 0.301µM* | .
CCOc1ccccc1N1CCN(C(=O)c2c(Cl)cnn2C)CC1 | -1.3% | 0.7% | . | . | 0.3% | 2.4%
CCOc1ccc2c(c1)nc(SCC(=O)c1cccs1)n2C | 25.0% | ? | -2.7% | 23.0% | 12µM* | ?
CCOC(=O)c1c(NC(=O)c2ccc(S(=O)(=O)N(C)C3CCCCC3)cc2)sc2c1CCN(C(C)C)C2 | . | . | . | . | -1.1% | .
ClCc1csc(N/N=C/c2cccs2)n1 | 20.7% | 3.8% | . | . | 15.1µM* | 1.3%
c1ccc(-c2ncc3c(ccc4ccccc43)n2)cc1 | 0.794µM* | 3.98µM* | -24.9% | 0.501µM* | 0.0849µM* | 0.651µM*
Nc1[nH]c(=O)[nH]c(=O)c1N=Nc1ccccc1Cl | -0.8% | -4.4% | . | . | ? | 1.5%[9.26 µM]
COc1ccc(OC)c(/C=N/N=C(\N)c2nonc2N)c1 | -2.7% | -0.6% | . | . | ? | 1.4%
CN1c2ccccc2Oc2nnc(N3CCN(Cc4ccccc4)CC3)cc21 | ? | 22.9% | 0.4% | . | 19µM* | 4.1%
O=C(Nc1ccccn1)c1ccc(-c2ccccc2)cc1 | 0.0891µM* | 0.1µM* | . | . | 0.213µM* | ?
COc1ccccc1C(=O)Nc1ccc2oc(-c3cccc4c(Br)cccc34)nc2c1 | . | . | . | 1.2% | ? | .
SMILES | Rab9 promoter act | NPC1 prom act | Luc counter | SMN2 splice up | FLuc modulator | ELG1 genotoxic
COc1cc(/C=N/NC(=O)c2cccc([N+](=O)[O-])c2)ccc1OCc1ccc(C)cc1 | -0.4% | -3.9% | -5.4% | ? | 21.3µM* | ?
C/C(N)=C(/C#N)C(=O)CSc1nc2ccccc2[nH]1 | ? | ? | -6.3% | ? | 21.3µM* | 20.6µM*
C/C(=N\NC(=O)Cc1cccn1C)c1ccco1 | -4.4% | -4.6% | . | . | -11.7% | 3.3%
COc1ccc(-n2nnc3c(SCC(=O)NCC4CCCO4)ncnc32)cc1 (stereo not drawn) | -1.8% | -3.9% | -8.8% | -0.5% | 10.7µM* | 1.6%
CC(C)[C@@H](CC(=O)N[C@@H]1CCNC[C@H]1C(=O)N[C@H](CC(=O)N[C@@H](CCC(=O)O)CC(=O)O)Cc1c[nH]c2ccccc12)NC(=O)C[C@H](Cc1c[nH]c2ccccc12)NC(=O)[C@@H]1CCCC[C@H]1N | . | . | 2.3% | 1.7% | . | .
Cn1c(O)c(C2=c3ccccc3=NC2=O)[nH]c1=S | 7.7% | 21.1% | -5.6% | 8.2% | -4.5% | -0.9%
COc1ccc(OC)c(NC(=O)c2ccc3c(Cl)c4c(nc3c2)CCCC4)c1 | . | . | . | 12.4% | -19.4% | .
CCOc1ccc(C(=O)NC(=S)Nc2cccc(S(=O)(=O)NC3=NCCC3)c2)cc1 | -3.9% | -20.1% | 0.3% | 0.4% | 12µM* | ?
Cc1ccc(C(=O)NCc2ccco2)c(C)c1 | 9.7% | 14.6% | . | . | -15.4% | 11.3%
COc1ccccc1C(=O)NNC(=O)c1ccc(Br)cc1 | 5.5% | 19.5% | . | . | 13.5µM* | 8.2%
C/C(=N/NC(=O)c1cc(C)[nH]n1)c1ccco1 | 3.98µM* | ? | . | . | 21.3µM* | ?
O=C(Nc1cccnc1)c1ccc(Cl)c(S(=O)(=O)N2CCCCC2)c1 | -2.7% | 0.0% | . | . | 1.6% | -0.7%
Cn1nc(C(=O)NCc2ccc(F)cc2)c2ccccc2c1=O | -6.4% | -4.0% | -6.5% | 17.8µM* | 10.1% | 3.8%
NC(=O)c1ccccc1N/C=C/C(=O)c1ccc(Cl)cc1 | 0.398µM* | 0.398µM* | ? | 8.91µM* | 0.239µM* | ?
O=C(O)/C(Cc1ccc([N+](=O)[O-])cc1)=N/O | . | . | -3.9%[7.66 µM] | -4.8%[9.22 µM] | . | .
COc1ccc(-c2nsc3c(N4CCCCC4C)ncnc23)cc1 (stereo not drawn) | -43.7% | -29.5% | -5.6% | -73.0% | 0.338µM* | -8.9%
